Reference: PubChem BioAssay AID504861 (Broad Institute, 2011)
Screen size: about 1,200 compounds; about 290 (24%) were called active. Roughly 3% stayed inconclusive and do not appear here. Only a sample is shown. Entries with a potency or affinity are not part of this list. Values without a mark were called inactive.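 How the source made its calls: active means compounds lowering cell viability signal with fitted half-maximal concentration at most ten times their highest tested concentration; inconclusive means flat fit with 30 to 70% signal loss, or poor fit; inactive means the rest.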

Experiment: HEK293T cell viability reduction, dose response, cytotoxicity control for LMP1 NF-kB inhibitor project, CellTiter-Glo luminescence, cherry-picks (AID 504861)
Settings: CellTiter-Glo ATP luminescence, 48 h; series mostly up to 26 µM; activity change, negative = cytotoxicity: at the top concentration

| Structure (SMILES) | activity change, negative = cytotoxicity [%] |
| --- | --- |
| Cc1nc(N)nc(SCc2ccc([N+](=O)[O-])cc2)c1N | 11.7 |
| COc1cc(/C=N/NC(=O)c2cccc(S(=O)(=O)N3CCOCC3)c2)cc(OC)c1O | -1.07 |
| COc1cc(C(=O)Oc2ccccc2/C=N/NC(=O)c2ccc(C)c(Cl)c2)cc(OC)c1OC | 2.62 |
| CCCCCC(=O)NC(=S)Nc1ccc(Br)cc1C | 5.46 |
| O=C(N/N=C/c1cccc(O)c1)c1ccc2c(c1)OCCO2 | 1.25 |
| Cc1cccc(C)c1NC(=O)CN(C)C(=O)c1ccc(-c2cccc(C(F)(F)F)c2)o1 | -5.78 |
| COCCNC(=O)C(=O)NCC1OCCN1C(=O)c1ccc(Cl)cc1 (stereo not drawn) | 8.08 |
| COC(=O)c1ccc(/C=C(/NC(=O)c2ccccc2)C(=O)N2CCOCC2)cc1 | 1.26 |
| Cc1ccc(N=c2c([N+](=O)[O-])nn(-c3ccc4c(c3)OCCO4)n2O)cc1F | 23.8 |
| COc1ccc(C(=O)NC(=S)NNC(=O)c2ccc3ccccc3n2)cc1 | 1.74 |
| CC(=O)Nc1ccc(OCC(O)CNC(C)C)cc1 (stereo not drawn) | 5.57 |
| COc1ccc(-c2cnc(NCc3cc4c(cc3[N+](=O)[O-])OCO4)n2C)cc1 | 6.75 |
| Cc1ccc(-n2c(C)c([N+](=O)[O-])c3ccc(O)c(CN(C)C)c32)cc1 | -4.92 |
| O=C(Nc1ncccc1O)c1ccc(S(=O)(=O)NCc2ccco2)cc1 | -2.08 |
| O=C(/C=C/Nc1ccc(Br)cc1F)c1ccccc1 | -4.86 |
| Cc1ccsc1/C=N/NC(=O)c1ccc2c(c1)OCCO2 | -4.75 |
| COc1ccccc1C=NN=Cc1ccccc1O | 5.09 |
| CC(=O)c1c(C)[nH]c(C(=O)Nc2ccc(C)cn2)c1C | 5.29 |
| CN(C)c1cccc(C(=O)N/N=C/c2ccccc2F)c1 | -0.047 |
| CCc1nnc(NC(=O)c2ccc(S(=O)(=O)N3CCOCC3)cc2)s1 | 5.76 |
| CCCn1c(C)cc(C(=O)COC(=O)c2ccc[nH]c2=O)c1C | 3.28 |
| CCn1c2ccccc2c2cc(/C=C(/C#N)C(N)=S)ccc21 | -9.81 |
| Oc1c(N=NC(=S)Nc2ccccc2F)c2ccccc2n1Cc1cccc(Cl)c1 | 2.68 |
| COC(=O)C1=C(C)N(c2cc(C)cc(C)c2)/C(=C/c2ccc(O)cc2)C1=O | 0.245 |
| COC(=O)/C=C/C(=O)Nc1cccc(C(F)(F)F)c1 | 9.97 |
| O=C(CN1CCN(S(=O)(=O)c2ccc(F)cc2)CC1)Nc1cccc(C(F)(F)F)c1 | 3.31 |

| Structure (SMILES) | activity change, negative = cytotoxicity [%] |
| --- | --- |
| CCOc1ccc(C(=O)Nc2nnc(SCC(=O)NCC3CCCO3)s2)cc1 (stereo not drawn) | 10.5 |
| CN=C1S/C(=C\c2ccc(O)c(Br)c2)C(=O)N1C | 6.54 |
| CC(=O)O[C@H]1CC[C@@]2(C)C(=CC[C@H]3[C@@H]4CC[C@H](C(C)=O)[C@@]4(C)CC[C@@H]32)C1 | -0.254 |
| NC(=O)C1(Nc2ccc([N+](=O)[O-])cc2)CCCC1 | -8.21 |
| Cc1ccccc1Cn1c(O)c(N=NC(=S)Nc2ccccc2F)c2ccccc21 | 8.25 |
| CCOc1ccc(NC(=O)Cn2cc(C(=O)CC)c3ccccc32)cc1 | 9.94 |
| O=C(O)c1ccc(N/N=C/c2ccc3ncccc3c2)cc1 | 18.4 |
| COc1cccc(C(=O)Nc2nc3ccccc3[nH]2)c1 | -10.2 |
| O=C(CSc1nc2ccccc2c(=O)n1CCCN1CCOCC1)Nc1ccc(Br)cc1 | 5.39 |
| CC(C)(C)c1ccc(C(=O)Nc2nnc(SCC(=O)NCC3CCCO3)s2)cc1 (stereo not drawn) | 6.78 |
| CCC(Oc1ccccc1)C(=O)NC1CCSC1=O (stereo not drawn) | 11.1 |
| O=C(NC1CCCCC1)N1CCN(c2ccc([N+](=O)[O-])cc2)CC1 | -5.64 |
| CCOC(=O)c1sc2nc(C)nc(NCc3ccccc3)c2c1C | -0.055 |
| CCN(CC(=O)Nc1ccc(NC(C)=O)cc1)C(=O)c1cccnc1Sc1ccc(C)c(C)c1 | 3.97 |
| Cc1ccccc1C(=O)NC(=S)Nc1ccc(N2CCN(C(=O)c3ccccc3)CC2)cc1 | -0.757 |
| Cc1ccc(CNC(=O)C(=O)NCC2OCCN2S(=O)(=O)c2ccc(Cl)cc2)cc1 (stereo not drawn) | 12.9 |
| CN1CCN(/N=C/c2ccc(N(c3ccccc3)c3ccccc3)cc2)CC1 | -5.7 |
| COc1cccc(/C=N/Nc2ncnc(N)c2[N+](=O)[O-])c1OC | 4.22 |
| O=[N+]([O-])c1ccc(O)c(/C=N/Nc2ncnc3c2cnn3-c2ccccc2)c1 | 13 |
| Cc1cc(C(=O)COc2cccnc2[N+](=O)[O-])c(C)n1-c1ccccc1F | -9.11 |
| Cc1ccsc1-c1nc(CSCC(=O)N2CCN(c3ccccc3)CC2)c(C)o1 | -11.5 |
| Oc1c(N=NC(=S)Nc2ccccc2F)c2ccccc2n1Cc1ccc(F)cc1 | -7.28 |
| COc1ccc(Cn2c(SCc3cc(C)ccc3C)nc3cc(OC)c(OC)cc3c2=N)cc1 | 3.5 |
| COc1ccc(-c2cn3nc4c(nc3n2)CCCC4)cc1 | 5.52 |
| CCOC(=O)C1=C(C)NC(C)=C(C(=O)OCC)C1C(=O)OCC(=O)N(C)C1CCS(=O)(=O)C1 (stereo not drawn) | 15.2 |
| O=C(CCCN1C(=O)/C(=C/c2ccccc2Cl)SC1=S)NNC(=O)c1ccccc1Cl | 4.78 |

| Structure (SMILES) | activity change, negative = cytotoxicity [%] |
| --- | --- |
| Cc1cc(C(=O)CSc2nnc(-c3cccs3)o2)c(C)n1-c1ccccc1 | 1.11 |
| O=C(O)CN1C(=O)/C(=C\c2ccccc2OCc2ccc(Cl)cc2Cl)SC1=S | 5.71 |
| O=c1c2cnn(-c3ccccc3)c2nc(-c2cccs2)n1-c1ccc(Br)cc1 | 1.27 |
| COc1ccc(N2CCN(CCNC(=O)CCCn3c(=O)[nH]c4cc(Cl)ccc4c3=O)CC2)cc1 | 5.79 |
| COc1cc(C(=S)N2CCOCC2)cc(OC)c1OC(=O)c1ccc(F)cc1 | 2.77 |
| COc1ccc(NC(=O)c2ccc(-c3ccccc3)cc2)cc1S(=O)(=O)N1CCOCC1 | 0.12 |
| CC(C)CCNC(=O)C1CCN(S(=O)(=O)c2ccc3c(c2)CC(C)N3C(=O)C2CC2)CC1 (stereo not drawn) | -4.11 |
| COc1ccc(OC)c(S(=O)(=O)NC(C)CCc2ccccc2)c1 (stereo not drawn) | -3.46 |
| COc1ccc(C(=O)CSc2nnc(Cc3ccccc3)o2)cc1 | -0.444 |
| Cc1ccc(-c2nc3cccnc3o2)cc1NC(=O)COc1ccc(C(C)(C)C)cc1 | -1.19 |
| CCc1ccc(C(=O)COC(=O)c2cccc(N3C(=O)c4c(C)nc5ccccc5c4C3=O)c2)cc1 | 17.6 |
| CCOC(=O)Cc1csc(N/N=C\c2ccc(N(C)C)cc2)n1 | -1.39 |
| O=C(OCc1ccccc1F)c1cc2ccccc2cc1O | -1.01 |
| Cc1cc(OCC(=O)Nc2cnn(CCCC(=O)O)c2)ccc1Cl | 13.2 |
| C=CCn1c(SCc2ccc3nonc3c2)nnc1-c1cccs1 | 1.17 |
| CCOC(=O)c1sc(NC(=O)CNCc2ccccn2)c(C(=O)OCC)c1C | -5.06 |
| Cc1ccc(-n2ccc(=O)c(C(=O)Nc3ccc(S(=O)(=O)N4CCOCC4)cc3)n2)cc1 | 0.296 |
| Cc1ccnc(NC(=O)c2sc3ccccc3c2Cl)c1 | 6.79 |
| Oc1c(N=NC(=S)Nc2ccccc2F)c2ccccc2n1Cc1ccccc1 | -0.998 |
| Cc1ccc(S(=O)(=O)NC(CC(C)C)C(=O)NCC(c2ccco2)N2CCCCC2)cc1 (stereo not drawn) | -0.283 |
| CCCCCn1c(N2CCOCC2)nc2c1c(=O)n(CC(N)=O)c(=O)n2C | 8.7 |
| C(=Cc1nc2ccccc2o1)c1ccc2c(c1)OCO2 | 2.36 |
| O=C(NCCOc1ccccc1)c1ccc2c(c1)OCO2 | -2.16 |
| Cc1cc(C)c(OCCn2ccnc2)c(C)c1 | -0.473 |
| COc1ccc2oc(C(=O)NCCc3ccccc3)c(C)c2c1 | -1.74 |
| COc1ccc(-c2nnc(NC(=O)c3ccc(S(=O)(=O)N4CCCc5ccccc54)cc3)o2)cc1 | 4.47 |

| Structure (SMILES) | activity change, negative = cytotoxicity [%] |
| --- | --- |
| O=C1N[C@@H](Cc2c[nH]c3ccccc23)COC(=O)[C@H](Cc2ccc(F)cc2)C/C=C\C[C@H]1CC(=O)N(CCO)Cc1ccccc1 | -1.61 |
| Cc1sc2ncnc(N3CCC(C(=O)Nc4ccccc4C(C)(C)C)CC3)c2c1C | -1.53 |
| Cc1sc2ncn(CC(=O)N3CCC(C(N)=O)CC3)c(=O)c2c1S(=O)(=O)N1CCOCC1 | 10.7 |
| O=c1oc2ccccc2c(O)c1/C=N/c1ccccn1 | 10.1 |
| CC1(C)Cc2nc3sc4c(SCC(=O)O)ncnc4c3cc2CO1 | 5.57 |
| COc1ccc(C(=O)N2CC(=O)Nc3ccccc32)cc1S(=O)(=O)N1CCCC1 | 17.4 |
| CCOc1ccc(S(=O)(=O)N2CCC(C(=O)NCCc3ccc(S(N)(=O)=O)cc3)CC2)cc1 | 9.59 |
| CCOc1ccc(NC(=S)N=Nc2c(O)[nH]c3ccccc23)cc1 | -3.24 |
| CSc1oc(-c2ccc(F)cc2)nc1S(=O)(=O)c1ccc(F)cc1 | 5.8 |
| O=C(CN1C(=O)C2C3C=CC(C3)C2C1=O)NCCC1=CCCCC1 (stereo not drawn) | 22 |
| O=C(Cc1ccc(Cl)cc1)NCC(=O)N1CCCCC1 | 6.35 |
| CCCCN1C2CCCC1CC(NC(=O)C1CCCCC1)C2 (stereo not drawn) | 7.49 |
| Cc1ccc(C(=O)Nc2nnc(SCC(=O)N3CCCc4ccccc43)s2)cc1 | 5.64 |
| CCc1sc(C(=O)Nc2nc(-c3ccccn3)cs2)cc1C | -6.77 |
| Cc1cccc(CNc2ncnc3ccc(-c4ccoc4)cc23)c1 | 4.7 |
| COCCn1c(C)cc(C(=O)CSc2nnc3ccccn23)c1C | -3.29 |
| Cc1ccc(S(=O)(=O)N2c3ccccc3-c3c(ssc3=S)C2(C)C)cc1 | -4.1 |
| Nc1ncnc2c1c(-c1ccc(Oc3ccccc3)cc1)cn2C1CCCC1 | 3.2 |
| O=C(Nc1cc(C(F)(F)F)cc(C(F)(F)F)c1)Nc1cnn(-c2ccc([N+](=O)[O-])cc2)c1C(F)(F)F | -0.689 |
| CCOc1ccc(NC(=O)c2ccc(N3CC4CC(C3)c3cccc(=O)n3C4)c(NC(=O)c3cccnc3)c2)cc1 (stereo not drawn) | 10.1 |
| Cc1cccc(S(=O)(=O)N2CCCc3ccccc32)c1 | 0.425 |
| COc1ccc(OC)c(NC(=O)COc2coc(CN3CCc4ccccc43)cc2=O)c1 | 5.75 |
| Nc1ccc(CCNc2ncnc3c2ncn3[C@@H]2O[C@H](CO)[C@@H](O)[C@H]2O)cc1 | 6.31 |
| COc1ccc(-c2cc(C(F)(F)F)n3nc(C(=O)N4CCOCC4)nc3n2)cc1 | 15.6 |
| O=C(Nc1ccc2c(c1)C(=O)OC2)c1ccc(C(F)(F)F)cc1 | 0.862 |
